From PubChem BioAssay AID1159580 (chemical genetic matrix, 2015)
About 2,000 (36%) of roughly 5,500 compounds were called active. Another 18% or so got no clear call; they are omitted. No stated cut-off is given here; in the data, active means normalized growth mostly below about 0.91 (no sharp cut-off); inconclusive means no clear call, values can overlap the other calls; inactive means mostly above about 0.92. The list shows a part of the results.

Experiment: chemical genetic growth profiling, strain panel (AID 1159580);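 further: tested at 20 µM; growth read once vehicle control cultures reached saturation at 30 °C; 1 = growth at the plate median or of vehicle wells; lower values mean less growth of the strain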
Settings: growth OD

Measured: normalized growth

C[C@H]1[C@H](C)CC[C@]2(CO)CC[C@]3(C)C(=CCC4[C@@]5(C)CC[C@H](O)C(C)(C)C5CC[C@]43C)[C@H]12 (some centres not stated)
inactive: S. cerevisiae deletion strains, locus YKL009W, strain mrt4, active compounds read low 1.01 | S. cerevisiae deletion strains, locus YKL068W, active compounds read low 1.02 | S. cerevisiae deletion strains, locus YKL085W, strain MDH1 (second series), active compounds read low 1.04 | S. cerevisiae deletion strains, locus YKL085W, strain MDH1, active compounds read low 1.04 | S. cerevisiae deletion strains, locus YKL160W, strain elf1, active compounds read low 0.995 | S. cerevisiae deletion strains, locus YKL190W, strain CNB1, active compounds read low 1.01 | S. cerevisiae deletion strains, locus YKR001C, strain vps1, active compounds read low 1.03 | S. cerevisiae deletion strains, locus YKR026C, strain gcn3, active compounds read low 0.997 | S. cerevisiae deletion strains, locus YKR091W, strain srl3, active compounds read low 0.988 | S. cerevisiae deletion strains, locus YLL001W, strain dnm1, active compounds read low 1.01 | S. cerevisiae deletion strains, locus YLL026W, active compounds read low 1.01 | S. cerevisiae deletion strains, locus YLL041C, strain sdh2, active compounds read low 1 | S. cerevisiae deletion strains, locus YLR027C, strain aat2, active compounds read low 0.976 | S. cerevisiae deletion strains, locus YLR039C, strain RIC1, active compounds read low 1.08 | S. cerevisiae deletion strains, locus YLR058C, strain SHM2, active compounds read low 1.02 | S. cerevisiae deletion strains, locus YLR102C, strain apc9, active compounds read low 1.02 | S. cerevisiae deletion strains, locus YLR113W, strain HOG1, active compounds read low 0.967 | S. cerevisiae deletion strains, locus YLR221C, strain rsa3, active compounds read low 0.986 | S. cerevisiae deletion strains, locus YLR258W, strain gsy2, active compounds read low 0.989 | S. cerevisiae deletion strains, locus YLR262C, strain YPT6 (second series), active compounds read low 1.04 | S. cerevisiae deletion strains, locus YLR262C, strain YPT6, active compounds read low 1.08 | S. cerevisiae deletion strains, locus YLR268W, strain sec22, active compounds read low 1.03 | S. cerevisiae deletion strains, locus YLR320W, strain mms22, active compounds read low 0.987 | S. cerevisiae deletion strains, locus YLR330W, strain CHS5, active compounds read low 1.01 | S. cerevisiae deletion strains, locus YLR342W, strain FKS1 (second series), active compounds read low 1 | S. cerevisiae deletion strains, locus YLR342W, strain FKS1, active compounds read low 0.989 | S. cerevisiae deletion strains, locus YLR357W, strain rsc2, active compounds read low 0.999 | S. cerevisiae deletion strains, locus YLR370C, strain arc18, active compounds read low 1 | S. cerevisiae deletion strains, locus YLR371W, strain rom2, active compounds read low 1.03 | S. cerevisiae deletion strains, locus YLR384C, strain iki3, active compounds read low 0.974 | S. cerevisiae deletion strains, locus YLR418C, strain cdc73, active compounds read low 1.03 | S. cerevisiae deletion strains, locus YML016C, strain PPZ1, active compounds read low 1.02 | S. cerevisiae deletion strains, locus YML032C, strain rad52, active compounds read low 1.02 | S. cerevisiae deletion strains, locus YML120C, strain ndi1, active compounds read low 0.988 | S. cerevisiae deletion strains, locus YML124C, strain tub3, active compounds read low 1.03 | S. cerevisiae deletion strains, locus YMR058W, strain fet3, active compounds read low 1 | S. cerevisiae deletion strains, locus YMR078C, strain ctf18, active compounds read low 1.03 | S. cerevisiae deletion strains, locus YMR125W, strain sto1, active compounds read low 1.01 | S. cerevisiae deletion strains, locus YMR129W, active compounds read low 0.988 | S. cerevisiae deletion strains, locus YMR205C, strain PFK2, active compounds read low 0.98 | S. cerevisiae deletion strains, locus YMR223W, strain ubp8, active compounds read low 1.02 | S. cerevisiae deletion strains, locus YMR231W, strain pep5, active compounds read low 1 | S. cerevisiae deletion strains, locus YMR263W, strain SAP30, active compounds read low 1.01 | S. cerevisiae deletion strains, locus YMR307W, strain GAS1, active compounds read low 1.06 | S. cerevisiae deletion strains, locus YNL067W, strain RPL9B, active compounds read low 1.01 | S. cerevisiae deletion strains, locus YNL071W, strain lat1, active compounds read low 0.995 | S. cerevisiae deletion strains, locus YNL183C, strain NPR1, active compounds read low 0.967 | S. cerevisiae deletion strains, locus YNL209W, strain ssb2, active compounds read low 0.988 | S. cerevisiae deletion strains, locus YNL233W, strain BNI4, active compounds read low 1.01 | S. cerevisiae deletion strains, locus YNL248C, strain rpa49, active compounds read low 1 | S. cerevisiae deletion strains, locus YNL250W, strain rad50, active compounds read low 1.04 | S. cerevisiae deletion strains, locus YNL271C, strain bni1, active compounds read low 1.02 | S. cerevisiae deletion strains, locus YNL298W, strain CLA4, active compounds read low 1.01 | S. cerevisiae deletion strains, locus YNL307C, strain MCK1, active compounds read low 1.04 | S. cerevisiae deletion strains, locus YNL322C, strain KRE1 (second series), active compounds read low 0.99 | S. cerevisiae deletion strains, locus YNR049C, strain mso1, active compounds read low 0.99 | S. cerevisiae deletion strains, locus YNR052C, strain pop2, active compounds read low 1.01 | S. cerevisiae deletion strains, locus YOL006C, strain TOP1, active compounds read low 1.07 | S. cerevisiae deletion strains, locus YOL012C, strain htz1 1.12 | S. cerevisiae deletion strains, locus YOL147C, strain pex11, active compounds read low 1.02 | S. cerevisiae deletion strains, locus YOR001W, strain rrp6, active compounds read low 0.946 | S. cerevisiae deletion strains, locus YOR061W, strain CKA2, active compounds read low 1.01 | S. cerevisiae deletion strains, locus YOR069W, strain VPS5, active compounds read low 1.01 | S. cerevisiae deletion strains, locus YOR070C, strain gyp1, active compounds read low 0.975 | S. cerevisiae deletion strains, locus YOR080W, strain dia2, active compounds read low 0.992 | S. cerevisiae deletion strains, locus YOR083W, strain WHI5, active compounds read low 0.995 | S. cerevisiae deletion strains, locus YOR106W, strain vam3, active compounds read low 1.01 | S. cerevisiae deletion strains, locus YOR136W, strain idh2, active compounds read low 1.03 | S. cerevisiae deletion strains, locus YOR144C, strain elg1, active compounds read low 1.02 | S. cerevisiae deletion strains, locus YOR184W, strain ser1, active compounds read low 1.01 | S. cerevisiae deletion strains, locus YOR231W, strain MKK1, active compounds read low 0.996 | S. cerevisiae deletion strains, locus YOR265W, strain rbl2, active compounds read low 0.986 | S. cerevisiae deletion strains, locus YOR270C, strain vph1, active compounds read low 0.984 | S. cerevisiae deletion strains, locus YOR290C, strain snf2, active compounds read low 0.998 | S. cerevisiae deletion strains, locus YOR316C, strain cot1, active compounds read low 1.03 | S. cerevisiae deletion strains, locus YPL051W, strain arl3, active compounds read low 0.998 | S. cerevisiae deletion strains, locus YPL078C, strain atp4, active compounds read low 0.993 | S. cerevisiae deletion strains, locus YPL106C, strain sse1, active compounds read low 1.09 | S. cerevisiae deletion strains, locus YPL240C, strain hsp82, active compounds read low 1.01 | S. cerevisiae deletion strains, locus YPL241C, strain CIN2, active compounds read low 0.995 | S. cerevisiae deletion strains, locus YPL256C, strain CLN2, active compounds read low 1.07 | S. cerevisiae deletion strains, locus YPR119W, strain clb2, active compounds read low 1.03 | S. cerevisiae deletion strains, locus YPR141C, strain kar3, active compounds read low 1.04 | S. cerevisiae deletion strains, locus YPR163C, strain tif3, active compounds read low 1.03 | S. cerevisiae deletion strains, locus YPR167C, strain met16, active compounds read low 1.02 | S. cerevisiae deletion strains, strain wtn01, active compounds read low 1.01 | S. cerevisiae strains, strain wild type, active compounds read low 1
